Each structure is given as a SMILES string. Values joined by “and” are separate entries in the source; they are usually repeats but may differ in a detail not shown here. Equal entries are not always repeated. Inconclusive results are not listed. Active and inactive are the calls of the source. Rule for the calls: active = hit-call score of the fitted dose curve at least 0.9, where 1 is the maximum; inconclusive = response in the unintended direction; inactive = score below 0.9.

human Opioid Receptor Mu (Opiate Mu), OPRM1 (gene 4988), sequence (P35372 whole entry, looked up): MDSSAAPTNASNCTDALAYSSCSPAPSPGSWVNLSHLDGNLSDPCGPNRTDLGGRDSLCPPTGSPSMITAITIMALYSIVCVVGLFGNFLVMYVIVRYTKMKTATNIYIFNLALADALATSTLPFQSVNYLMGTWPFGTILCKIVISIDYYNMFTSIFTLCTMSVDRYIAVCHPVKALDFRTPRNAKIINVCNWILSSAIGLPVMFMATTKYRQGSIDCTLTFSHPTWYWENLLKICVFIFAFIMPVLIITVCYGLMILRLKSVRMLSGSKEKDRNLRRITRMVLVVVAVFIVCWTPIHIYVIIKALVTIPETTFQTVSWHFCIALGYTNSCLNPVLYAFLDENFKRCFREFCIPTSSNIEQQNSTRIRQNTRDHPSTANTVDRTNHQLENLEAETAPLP

The assay has as its target human Opioid Receptor Mu (Opiate Mu), OPRM1 (gene 4988) (UniProt P35372). Description: NVS_GPCR_hOpiate_mu: NovaScreen (NVS) G Protein-Coupled Receptor Assay for human Opioid Receptor Mu (Opiate Mu) (AID 2283290).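 Note: hits lower bound tracer signal versus DMSO meaning displacement of the ligand.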 The method, then:
NVS_GPCR_hOpiate_mu is a biochemical, single-readout assay that uses extracted gene-proteins from CHO in a cell-free assay. Measurements were taken 2.5 hours after chemical dosing in a 96-well plate.NVS_GPCR_hOpiate_mu is one of one assay component(s) measured or calculated from the NVS_GPCR_hOpiate_mu assay. It is designed to make measurements of radioligand binding, a form of binding reporter, as detected with scintillation counting signals by Filter-based radiodetection technology.Data from the assay component NVS_GPCR_hOpiate_mu was analyzed into 1 assay endpoint. This assay endpoint, NVS_GPCR_hOpiate_mu, was analyzed in the positive analysis fitting direction relative to DMSO as the negative control and baseline of activity. Using a type of binding reporter, loss-of-signal activity can be used to understand changes in the binding as they relate to the gene OPRM1. Furthermore, this assay endpoint can be referred to as a primary readout, because the performed assay has only produced 1 assay endpoint. To generalize the intended target to other relatable targets, this assay endpoint is annotated to the gpcr intended target family, where the subfamily is rhodopsin-like receptor.
Binding assays used specific radioligands (tritiated, iodinated) with non-radioactive competitive displacement ligands in agonist or antagonist protocols (as indicated) and various reference compounds and inhibitors to titrate specific binding to receptors and transporters. Most enzyme assays (CYPs, kinases, phosphatases, proteases, HDACs) used recombinant protein and specific substrates (fluorescence mostly, some colorimetric and radioactive) and inhibitors, followed by a biochemical separation of substrate and product. All assays for the biochemical HTS were initially run in duplicate at a single concentration (10 uM for CYP450 assays and 25 uM for all others). […] Each assay was run with positive and negative controls, and concurrent controls on every plate. The follow-up (secondary) screen tested active chemical-pairs in concentration series, as well as a few additional assays not tested in the primary screen, some selected negative inactives, and several cases re-run in the concentration series for confirmatory purposes.
`CC(C)(C)c1cc(O)ccc1O`: the result was inactive.

As a reminder, the AC50 is the midpoint of the concentration-response curve, whichever way the signal moves. Turning to `CC(=O)[O][Hg][c]1ccccc1`, the AC50 is 0.0908 µM (active).

On to `C=C(C)C(=O)[O][Sn]([CH2]CCC)([CH2]CCC)[CH2]CCC`, for which the AC50 was 0.653 µM (active).

For the compound `O=C1C2(Cl)C3(Cl)C4(Cl)C(Cl)(Cl)C5(Cl)C3(Cl)C1(Cl)C5(Cl)C24Cl` (stereo unspecified), the AC50 is 1.63 µM (active) and 2.66 µM (active) and 1.08 µM (active).

Turning to `O=C(Nc1ccc2[nH]ccc2c1)c1cc2cc(F)ccc2n1Cc1cccc(F)c1`, the compound was classed as inactive.

Regarding `Nc1ncc([N+](=O)[O-])s1`, the AC50 is 17.6 µM (active).

On to `ClC1=C(Cl)[C@]2(Cl)[C@H]3[C@H]([C@H]4C=C[C@H]3C4)[C@@]1(Cl)C2(Cl)Cl`, for which the call was inactive.

Take `O=C(OC1CCCCC1)c1ccccc1C(=O)OC1CCCCC1`: the result was inactive.

For `O=C(O)C(F)(F)C(F)(F)C(F)(F)C(F)(F)C(F)(F)C(F)(F)C(F)(F)C(F)(F)C(F)(F)C(F)(F)F`, the AC50 is 12.4 µM (active).

Turning to `CCOP(=S)(OCC)SCSP(=S)(OCC)OCC`, the result was inactive.

Take `CC(C)(C)CC(C)(C)c1ccc(O)cc1`: the AC50 is 16.7 µM (active).

The record behind these values is PubChem BioAssay (EPA / NIEHS).
